Screening results deposited in PubChem BioAssay by National Center for Advancing Translational Sciences (NCATS).
Most compounds without a hit are left out; they make up all but 2.4% or so of the library.
Cruzain inh noDet: qHTS Assay for Promiscuous and Specific Inhibitors of Cruzain (without detergent). Cruzipain (Trypanosoma cruzi), P25779. purified cruzain, Z-FR-AMC fluorescence, no detergent. Potency, µM, actives largely listed as inhibitors. hit rate 2.3% among 200,000; note: nearly all actives have a fitted effect of over 40% in size
Target sequence (P25779 123-467 limits assumed): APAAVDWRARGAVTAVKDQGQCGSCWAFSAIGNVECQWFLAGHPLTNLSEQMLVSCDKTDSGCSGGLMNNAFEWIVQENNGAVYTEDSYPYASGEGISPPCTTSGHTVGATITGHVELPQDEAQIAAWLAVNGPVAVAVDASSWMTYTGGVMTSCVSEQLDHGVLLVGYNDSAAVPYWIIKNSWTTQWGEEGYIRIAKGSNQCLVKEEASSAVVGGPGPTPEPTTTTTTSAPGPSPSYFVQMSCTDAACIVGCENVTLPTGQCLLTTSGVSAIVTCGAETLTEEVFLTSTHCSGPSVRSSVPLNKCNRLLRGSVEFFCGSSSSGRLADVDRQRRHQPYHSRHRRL
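Detergent-free condition (0.00005% Triton X-100) in acetate buffer pH 5.5 with DTT. 1.5 nM enzyme and compound were pre-mixed 15 min, then 2 uM Z-FR-AMC substrate added; reaction progress from fluorescence change between first and third reads (60 s).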
Cruzain inh Det: qHTS Assay for Promiscuous and Specific Inhibitors of Cruzain (with detergent); hit rate 0.43% among 200,000; Potency, µM, usual class: inhibitors; Cruzipain (Trypanosoma cruzi), P25779; AID 1478, 2009; purified cruzain, Z-FR-AMC fluorescence, 0.01% Triton; note: nearly all actives have a fitted effect of over 40% in size
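Detergent-containing run (0.01% Triton X-100) in acetate buffer pH 5.5 with 5 mM DTT: enzyme at 1.5 nM final, 15 min compound preincubation at room temperature, then 2 uM Z-FR-AMC substrate. Activity taken as 60 s fluorescence increase at 360/450 nm.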
Large screens that a line does not name were inactive. Calls come from the whole dose curve; as a rule, active = well fitted curve in the direction sought with a large enough effect; inconclusive = small, poorly fitted or top-dose-only effect, or another doubt; inactive = no such curve, though single readings can be large; an effect the other way counts as inactive or inconclusive.

Cc1ccc(CNC(=O)c2sc3ccc(S(=O)(=O)N4CCCCC4)cc3c2N)cc1	Cruzain inh noDet inconclusive
CCOc1cc(-c2nc(-c3ccc(-c4ccccc4)nc3OCC)no2)cc(OCC)c1OCC	none
COc1ccc(-c2nc(C(N)=O)c3[nH]c(=O)n(-c4cccc(Cl)c4)c3n2)cc1OC	Cruzain inh noDet inconclusive
O=C(O)CCCCn1ccc(=O)[nH]c1=O	none
Cc1ccccc1CNC(=O)c1cnc2sc(N3CCC(C)CC3)nn2c1=O	none
Cc1ccc(C)c(S(=O)(=O)c2nnn3c2nc(NC(C)C)c2sccc23)c1	none
CCc1ccc(S(=O)(=O)N(C(=O)Oc2ccccc2)c2ccc3oc(C)c(C(=O)OC)c3c2)cc1	Cruzain inh noDet inconclusive
O=C(Nc1ccccc1C(=O)OCc1cc(=O)n2nc(C3CC3)sc2n1)c1cccc(F)c1	none
O=C(Nc1ccccc1-c1nnn(CC(=O)N2CCCc3ccccc32)n1)c1ccc(Cl)cc1	Cruzain inh noDet 32µM
CS(=O)(=O)Nc1cccc(-c2cncnc2NCc2cccnc2)c1	none
C/C(=N\[N+](C)(C)C)c1ccc(C)c(C)c1	none
Cc1cc(C)c(NC(=O)CSC2=Nc3ccccc3C3=NC(CC(=O)NCc4cccs4)C(=O)N23)c(C)c1 (configuration not stated)	Cruzain inh noDet inconclusive
O=C(Nc1ccc2nc(-c3cccs3)[nH]c2c1)c1ccco1	Cruzain inh noDet 20µM
COc1ccccc1-n1c(=O)c2c3c(sc2n(C)c1=O)CN(C(C)=O)CC3	none
O=C(COC(=O)CNC(=O)c1ccccc1Cl)Nc1ncc(C(F)(F)F)cc1Cl	Cruzain inh noDet 1.26µM, Cruzain inh Det 1.58µM
Cc1cc(C)c(NC(=O)Cn2c(=O)n(Cc3ccc(C(=O)NCc4ccc5c(c4)OCO5)cc3)c(=O)c3ccccc32)c(C)c1	none
CCCn1c(=O)c2sccc2n2c(CCCC(=O)NCCc3ccc(Cl)cc3)nnc12	none
COc1ccc(NC(=O)Cn2cc(S(=O)(=O)N3CCN(c4ccccc4F)CC3)c3ccccc3c2=O)cc1Cl	Cruzain inh noDet 7.9µM
C[C@]12CCC(=O)C=C1CCC1C3CC[C@](O)(C(=O)CO)[C@@]3(C)CC3OC312 (some centres not stated)	none
COc1ccc2c(c1)O[C@@H](c1cccc(C(F)(F)F)c1)[C@H](OC(=O)Nc1ccc(C)c(Br)c1)C2=O	Cruzain inh noDet inconclusive
N#Cc1ccc(CS(=O)(=O)c2nc3ccccc3s2)cc1	none
CC(=O)Nc1nnc(SCC(=O)c2ccc3c(c2)Cc2ccccc2-3)s1	none
CC(C)c1cccc2c([Si](C)(C)C)c3c(nc12)-c1cccc(=O)n1C3	Cruzain inh noDet inconclusive
Cc1cc(NC(=O)CC2CCCC2)n(-c2nc3ccccc3[nH]2)n1	none
Cc1ccc(S(=O)(=O)NC(=O)NCc2ccccc2)cc1	none
CN1CCN(c2ncc3ncc(=O)n(CCc4ccccc4)c3n2)CC1	none
CCN(C(=O)CSc1nc2ccccc2n1CC(=O)N1CCCC(C)C1)c1ccccc1 (configuration not stated)	none
N#C/C(=C\c1ccc(-c2cccc(C(F)(F)F)c2)o1)C(=O)Nn1cnnc1	none
COCc1oc2ccc(NS(=O)(=O)c3ccc(C)cc3)cc2c1C(=O)OC	none
COc1ccc(NS(=O)(=O)c2ccc(OC)c(N(C)S(=O)(=O)c3ccc(Cl)cc3)c2)cc1	none
O=C(CSc1oc(-c2ccccc2)nc1S(=O)(=O)c1ccc(Cl)cc1)c1ccccc1	Cruzain inh noDet inconclusive
C/C(CC(=O)Nc1cccc(Cl)c1)=N\NC(=O)Cc1ccc(Cl)cc1	none
CCCCc1cc(=O)oc2c(CN(CC)CC)c(O)c(Cl)cc12	Cruzain inh noDet inconclusive, Cruzain inh Det 28.2µM
Cc1nn(-c2nc3ccccc3s2)c(N)c1-c1ccccc1	Cruzain inh noDet inconclusive
Cc1ccc(CN2C(=O)C3(c4ccccc42)N(c2cccc(F)c2)C(=O)CS3(=O)=O)cc1 (configuration not stated)	Cruzain inh noDet 1.6µM
CC(=O)OC1CC(C)OC(C)O1 (configuration not stated)	none
O=C(CSc1nc2c([nH]c3ccccc32)c(=O)n1-c1ccccc1)Nc1ccc(Cl)c(Cl)c1	Cruzain inh noDet 12.6µM
COc1cccc(OC)c1C(=O)Nc1ccc(-c2nc3ncccc3o2)cc1	none
COc1ccccc1/C=C/C1=NC(=C\C=C/c2ccccc2)/C(=O)O1	Cruzain inh noDet 25.1µM
Cc1ccc(CNC(=O)CN2C(=O)CCn3nc(-c4ccccc4)cc32)cc1	none
Cc1ccc2oc(C(=O)Nc3c(C(=O)c4ccc(C)c(F)c4)oc4ccccc34)cc(=O)c2c1	none
O=C1C(Cl)=C(N2CCOCC2)C(=O)N1c1cccc(Cl)c1	Cruzain inh noDet 12.6µM, Cruzain inh Det 12.6µM
O=C(CNC(=O)c1cccc(F)c1)OCC(=O)N1CCCCC1	Cruzain inh noDet inconclusive, Cruzain inh Det 25µM
O=C(NCC(c1ccc2c(c1)OCO2)N1CCN(c2ccccc2)CC1)C(=O)Nc1cccc(F)c1 (configuration not stated)	none
COCc1c(Br)c(C)nc(OCC(=O)N/N=C/c2cc(C)n(-c3ccc([N+](=O)[O-])cc3)c2C)c1C#N	Cruzain inh noDet 31.6µM
NC(=O)c1c(NC(NC(=O)c2ccco2)C(=O)c2ccc(Cl)cc2)sc2c1CCCC2 (configuration not stated)	none
C=CCn1c(SCC(=O)N2CC(=O)Nc3ccccc32)nc2scc(-c3cccs3)c2c1=O	Cruzain inh noDet 10µM
CN1C(=O)C2(SCC(=O)N2c2cccc(C(F)(F)F)c2)c2ccccc21 (configuration not stated)	Cruzain inh noDet inconclusive
Cc1cc(OCC(=O)NCCc2nc3ccccc3[nH]2)cc(C)c1Cl	Cruzain inh Det 8.9µM
Cc1ccc(C(C)(C)C)c(OCC(=O)NCCc2nc3ccccc3[nH]2)c1	none
Cc1ccc(NS(=O)(=O)c2cccc(C(=O)N/N=C/c3ccc4c(c3)OCCO4)c2)c(C)c1	Cruzain inh noDet 6.3µM
O=C(Nc1nnc(C2CC2)s1)c1ccc(Cl)c(S(=O)(=O)N2CCc3ccccc3C2)c1	Cruzain inh noDet 25.1µM
COc1ccc(/C=N/Nc2ccccc2)cc1Cn1nc(C)c([N+](=O)[O-])c1C	Cruzain inh noDet 13µM
COCCNc1cc(N2CCN(C3CCCCC3)CC2)c2noc3c2c1C(=O)c1ccccc1-3	none
COc1ccccc1C(CC(=O)Nc1ccc(Cl)cc1)c1ccc(OC(C)C)cc1 (configuration not stated)	Cruzain inh noDet 3.16µM
O=S(=O)(Nc1nc2ccccc2nc1N1CCc2ccccc2C1)c1ccc(Br)cc1	Cruzain inh noDet 7.9µM
COc1ccc(Nc2oc(-c3ccc(COc4cccc(C)c4)o3)nc2C#N)cc1	Cruzain inh noDet 15.8µM
Cc1oc(/N=C/c2ccccc2O)c(C#N)c1C	none
CC1CCN(c2ncnc3c2nnn3C)CC1	none
O=C(O)c1ccc(S(=O)(=O)N(Cl)Cl)cc1	none
O=C(CN1C(=O)CSc2ccc(S(=O)(=O)N3CCCC3)cc21)NCc1ccc(F)cc1Cl	none
CC(C)(C)c1ccc(CN(Cc2ccco2)c2cnc(S(C)(=O)=O)nc2C(=O)Nc2ccc(F)cc2)cc1	Cruzain inh noDet 7.94µM
Cc1cc(C)cc(NC(=O)NCCn2nnc3cc(S(=O)(=O)N(C)C)ccc32)c1	none
Cc1nc(C)c(CCNC(=O)c2cccc(Cl)c2)s1	Cruzain inh Det inconclusive
Cc1cccc(NC(=O)NCc2ccc3c(c2)cc(C)n3C)c1	Cruzain inh noDet 7.9µM
COc1ccc(CNC(=O)CCS(=O)(=O)c2cc(Br)cc3c2N(C(=O)C2CC2)CC3)cc1	none
COc1ccccc1NS(=O)(=O)c1cc(NC(=O)c2ccncc2)ccc1N1CCOCC1	Cruzain inh noDet inconclusive
COc1ccc(OC)c(CNC(=O)Cc2ccc(NC(=O)N3CCSc4ncccc43)cc2)c1	none
Cc1ccc(-n2c(=O)cc(N3CCN(c4ccccc4Cl)CC3)[nH]c2=O)cc1	none
